HSP90 inh: inhibitors of HSP90 luciferase refolding in rabbit reticulocyte lysate; luciferase refolding luminescence, 3 h; inhibition, % at 5.6 µM; 290,000 compounds, 0.91% hits; AID 1789;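 active = inhibition above the screen-wide mean plus 3 SD, computed separately per campaign, cut at about 16% in these data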;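 note: 0% = DMSO wells and 100% = 60 µM geldanamycin wells; inhibitors lower the luminescence because luciferase stays unfolded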
PPC-1+TRAIL kill: compounds killing PPC-1 cancer cells with TRAIL present (potentiator screen, no TRAIL-free arm) | cell killing (% activity), % at 4 µM or 5 µM | PPC-1 cells + TRAIL, ATPLite viability luminescence | 220,000 compounds, 0.41% hits | AID 1443;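 active = cell killing above 50% in the first pass at 4 µM, then a duplicate retest at 5 µM averaging 50% or more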;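 note: plate controls were cells with TRAIL plus DMSO for no effect and medium-only wells lacking cells for full effect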
TRAIL sens C8: sensitizes caspase-8 expressing cells to TRAIL. NB7+C8 cells + TRAIL, ATPlite viability luminescence. 360,000 compounds, 1% hits. AID 624354. inhibition (viability loss, TRAIL sensitization), % at 10 µM;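 active = compounds causing at least 50% loss of cell viability in the single-dose screen, relative to plate controls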
STAT3 inh: STAT3 signaling inhibition; U3A cells, IL-6 STAT3-luciferase reporter, luminescence; host cell line lacks STAT1; inhibition, % at 5.5 µM; 190,000 compounds, 0.89% hits; AID 862;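 active = inhibition above the mean inhibition across all screened compounds plus 3 SD, cut at about 44% in these data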;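 note: 0% = DMSO only wells and 100% = 100 µM nifuroxazide control wells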
HSF1 inh: HSF1 inhibition; AID 2098; 300,000 compounds, 0.77% hits; activity change, negative = inhibition, % at 7.5 µM (by protocol); NIH3T3-HGL HSE-luciferase, MG132-induced, luminescence 8 h; hits give low values;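 active = more than half of replicate wells show activity change below -50%, luminescence cut by over half; inconclusive = some wells, but at most half, below -50%; inactive = no replicate well below -50%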;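 note: luciferase reports HSF-1 transcriptional activity via heat shock element; 0% = median of DMSO wells and -100% = zero luminescence signal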
STAT1 inh: inhibitors of IFN-gamma induced STAT1 signaling | NIH 3T3 STAT1-luciferase reporter, luminescence | inhibition, % at 5.5 µM | 200,000 compounds, 0.35% hits;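 active = inhibition above a set limit, the mean inhibition across all tested compounds plus 3 SD, cut at about 34% in these data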;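 note: 0% = IFN-gamma with DMSO and 100% = IFN-gamma with 300 µM nifuroxazide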
* marks the source's active call; other numbers are inactive results; ? = inconclusive; · = not tested or not shown. Most compounds without a hit are left out; they make up all but 2.4% or so of the library.

SMILES	HSP90 inh	PPC-1+TRAIL kill	TRAIL sens C8	STAT3 inh	HSF1 inh	STAT1 inh
CCCCCNC(=O)C(c1ccnc2ccccc12)n1c(=O)c(-c2ccccc2)nc2ccccc21 (centres undefined)	·	·	9	·	·	·
CN(C)/C=C/C(=O)/C=C/c1ccc(Cl)cc1	-2	26	10	8	-13	-25
CCOC(=O)/C=C/C(=O)Nc1cccc([N+](=O)[O-])c1	-5	11	-30	2	11	6
CC(=O)OCC(=O)NCC(=O)c1c[nH]c2ccccc12	4	5	-6	-19	-61*	6
CCOC(=O)C1=C(N)OC2=C(C(=O)CC(C)(C)C2)C1c1ccccc1OCC#N (centres undefined)	2	-9	-8	-2	-57*	1
CC(=O)Nc1ccc2c(c1)Cc1c-2cc(Cl)c(NC(C)=O)c1Cl	·	·	-4	·	·	·
CCc1nnc(NS(=O)(=O)c2ccc(Nc3ccc([N+](=O)[O-])c4nonc34)cc2)s1	-2	8	9	2	-2	-3
CCOC(=O)c1ccc(NC(=O)N2CCN(S(C)(=O)=O)CC2)cc1	6	14	-5	2	-53*	7
CCOC(=O)c1cn(-c2ccccc2CO)c2c(F)c(F)c(F)cc2c1=O	-2	-10	2	-1	-4	1
Cc1ccc(/C=C2\SC(=S)N(CCCC(=O)Nc3cccnc3)C2=O)cc1	11	·	24	·	-60*	·
COc1ccc(Cc2noc(-c3ccc(OC)c(OC)c3)n2)cc1OC	-1	7	1	12	2	12
COc1ccc(N(C)C(=O)Cn2c(=O)oc3ccccc32)c(OC)c1	1	·	-6	·	-9	·
O=C(Nc1nnc(-c2cc(Cl)ccc2Cl)o1)C1=COCCO1	·	·	9	·	-5	·
COC(=O)/C=C1\OCc2c(F)cccc21	·	·	-19	·	·	·
Cc1cccc(-c2ocnc2C(=O)N2CCN(C(=O)c3cccs3)CC2)c1	-4	·	-2	·	-87*	·
Cc1cccnc1NC(=O)c1sc2ccccc2c1Cl	0	·	54*	·	24	·
CCCCCCN1C[C@@H](O)[C@H](n2cc(COC(=O)c3ccccc3)nn2)C[C@@H]1c1ccc(OC)cc1	·	·	7	·	·	·
CSc1ccccc1NC(=O)C1=CC(c2ccc(C)cc2)=NS(=O)(=O)N1C	-3	·	6	·	-56*	·
CCN=C1S/C(=C\c2ccc(-c3cccc(C(=O)O)c3)o2)C(=O)N1CC	3	21	3	-35	-52*	-20
CCCC(=O)N(Cc1cc2cc(OC)ccc2[nH]c1=O)c1ccccc1OC	·	·	3	·	·	·
CC(=O)Nc1ccc(N/C=C/C(=O)c2ccc(Cl)cc2)cc1	4	·	13	·	12	·
CC(=O)Nc1ccc(NC(=O)CSc2ccc3nnc(CCNS(=O)(=O)c4ccc(C)cc4)n3n2)cc1	-3	·	-13	·	-2	·
CCC(=O)Nc1cccc(-c2cnc3ccccc3n2)c1	-5	2	-7	15	2	-32
COc1ccc(C(C(=O)NC2CCCC2)N(C(=O)c2snc(-c3ccc(F)cc3)c2N)c2ccc(F)cc2)cc1 (centres undefined)	0	7	51*	1	-1	-2
C=CCNC(=O)c1c(C(F)(F)F)nn(C)c1Cl	-2	1	1	-16	-54*	1
SMILES	HSP90 inh	PPC-1+TRAIL kill	TRAIL sens C8	STAT3 inh	HSF1 inh	STAT1 inh
CN1CCN(c2ccccc2NC(=O)c2ccc([N+](=O)[O-])o2)CC1	-4	·	60*	·	10	·
Oc1ccc2ccccc2c1C=NNc1ccccn1	·	·	28	·	70*	·
COc1ccc(/C(C)=N/NC(=O)CNC(=O)/C=C\c2ccccc2)c(OC)c1	-1	·	11	·	-66*	·
O=C(NCc1ccccc1)c1cc(C2COCCN2S(=O)(=O)c2cccs2)on1 (centres undefined)	·	·	1	·	·	·
COc1ccc(-c2coc3c(C(=O)N4CCN(C)CC4)cccc23)c(C)c1	·	·	-14	·	·	·
COc1ccc(CNC(=O)C2(C)Cc3c(-c4ccc(N(C)C)cc4)ccnc3O2)cc1OC (centres undefined)	·	·	-15	·	·	·
O=C(CCl)N(C/C=C/c1ccccc1)c1ccc2c(c1)OCCO2	3	14	92*	26	-77*	10
CC(=O)Nc1sc2c(c1-c1nc3ccccc3s1)CN(C(C)C)CC2	·	·	54*	·	·	·

High-throughput results from PubChem BioAssay.
